In PubChem BioAssay AID1159580 (chemical genetic matrix, 2015):
About 2,000 (36%) of roughly 5,500 compounds were called active. Another 18% or so got no clear call; they are omitted. Cut-off read from the data, not from the text of the source: active = normalized growth mostly below about 0.91 (no sharp cut-off); inconclusive = no clear call, values can overlap the other calls; inactive = mostly above about 0.92. Some of the results follow. Where a SMILES comes first, the peptide text is derived from it. Side-chain parts run from the residue outwards. [ ]: non-standard residue; d: D form. The star is where a group is joined. X1 = CCC(C)C(N)C1=NC(C(=O)*)CS1; Orn = NCCC[CH](N)C(=O)O

Assay: chemical genetic growth profiling, strain panel (AID 1159580);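 note: tested at 20 µM; growth read once vehicle control cultures reached saturation at 30 °C; 1 = growth at the plate median or of vehicle wells; lower values mean less growth of the strain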
Conditions: growth OD

Measured: normalized growth

CCC(C)C(N)C1=NC(C(=O)NC(CC(C)C)C(=O)NC(CCC(=O)O)C(=O)NC(C(=O)NCCCCC2NC(=O)C(CC(N)=O)NC(=O)C(CC(=O)O)NC(=O)C(Cc3cnc[nH]3)NC(=O)C(Cc3ccccc3)NC(=O)C(C(C)CC)NC(=O)C(CCCN)NC2=O)C(C)CC)CS1 (stereo not drawn) (cyclo(DNK([Ile-Glu-Leu-X1])[Orn]IFH); configuration not given here)
inactive: S. cerevisiae deletion strains, locus YJR075W, strain HOC1, stronger effect = lower value 0.986 | S. cerevisiae deletion strains, locus YKL009W, strain mrt4, stronger effect = lower value 0.974 | S. cerevisiae deletion strains, locus YKL068W, stronger effect = lower value 0.995 | S. cerevisiae deletion strains, locus YKL085W, strain MDH1 (second series), stronger effect = lower value 0.966 | S. cerevisiae deletion strains, locus YKL085W, strain MDH1, stronger effect = lower value 0.966 | S. cerevisiae deletion strains, locus YKL160W, strain elf1, stronger effect = lower value 1.02 | S. cerevisiae deletion strains, locus YKL190W, strain CNB1, stronger effect = lower value 0.996 | S. cerevisiae deletion strains, locus YKR001C, strain vps1, stronger effect = lower value 1.01 | S. cerevisiae deletion strains, locus YKR026C, strain gcn3, stronger effect = lower value 1.05 | S. cerevisiae deletion strains, locus YKR091W, strain srl3, stronger effect = lower value 0.973 | S. cerevisiae deletion strains, locus YLL001W, strain dnm1, stronger effect = lower value 1.04 | S. cerevisiae deletion strains, locus YLL026W, stronger effect = lower value 1.01 | S. cerevisiae deletion strains, locus YLL041C, strain sdh2, stronger effect = lower value 1.01 | S. cerevisiae deletion strains, locus YLR027C, strain aat2, stronger effect = lower value 1.01 | S. cerevisiae deletion strains, locus YLR039C, strain RIC1, stronger effect = lower value 1.06 | S. cerevisiae deletion strains, locus YLR058C, strain SHM2, stronger effect = lower value 0.994 | S. cerevisiae deletion strains, locus YLR102C, strain apc9, stronger effect = lower value 1.01 | S. cerevisiae deletion strains, locus YLR113W, strain HOG1, stronger effect = lower value 1.05 | S. cerevisiae deletion strains, locus YLR221C, strain rsa3, stronger effect = lower value 1.01 | S. cerevisiae deletion strains, locus YLR258W, strain gsy2, stronger effect = lower value 0.993 | S. cerevisiae deletion strains, locus YLR262C, strain YPT6 (second series), stronger effect = lower value 1.01 | S. cerevisiae deletion strains, locus YLR262C, strain YPT6, stronger effect = lower value 1.02 | S. cerevisiae deletion strains, locus YLR268W, strain sec22, stronger effect = lower value 1.02 | S. cerevisiae deletion strains, locus YLR320W, strain mms22, stronger effect = lower value 0.982 | S. cerevisiae deletion strains, locus YLR330W, strain CHS5, stronger effect = lower value 1.01 | S. cerevisiae deletion strains, locus YLR342W, strain FKS1 (second series), stronger effect = lower value 1.03 | S. cerevisiae deletion strains, locus YLR342W, strain FKS1, stronger effect = lower value 1.02 | S. cerevisiae deletion strains, locus YLR357W, strain rsc2, stronger effect = lower value 1.07 | S. cerevisiae deletion strains, locus YLR370C, strain arc18, stronger effect = lower value 0.999 | S. cerevisiae deletion strains, locus YLR371W, strain rom2, stronger effect = lower value 1.02 | S. cerevisiae deletion strains, locus YLR384C, strain iki3, stronger effect = lower value 0.993 | S. cerevisiae deletion strains, locus YLR418C, strain cdc73, stronger effect = lower value 0.989 | S. cerevisiae deletion strains, locus YML016C, strain PPZ1, stronger effect = lower value 0.992 | S. cerevisiae deletion strains, locus YML032C, strain rad52, stronger effect = lower value 0.967 | S. cerevisiae deletion strains, locus YML120C, strain ndi1, stronger effect = lower value 0.994 | S. cerevisiae deletion strains, locus YML124C, strain tub3, stronger effect = lower value 0.981 | S. cerevisiae deletion strains, locus YMR058W, strain fet3, stronger effect = lower value 1.02 | S. cerevisiae deletion strains, locus YMR078C, strain ctf18, stronger effect = lower value 0.988 | S. cerevisiae deletion strains, locus YMR125W, strain sto1, stronger effect = lower value 1.02 | S. cerevisiae deletion strains, locus YMR129W, stronger effect = lower value 0.997 | S. cerevisiae deletion strains, locus YMR205C, strain PFK2, stronger effect = lower value 0.998 | S. cerevisiae deletion strains, locus YMR223W, strain ubp8, stronger effect = lower value 1 | S. cerevisiae deletion strains, locus YMR231W, strain pep5, stronger effect = lower value 0.996 | S. cerevisiae deletion strains, locus YMR263W, strain SAP30, stronger effect = lower value 1.01 | S. cerevisiae deletion strains, locus YMR307W, strain GAS1, stronger effect = lower value 0.955 | S. cerevisiae deletion strains, locus YNL067W, strain RPL9B, stronger effect = lower value 1 | S. cerevisiae deletion strains, locus YNL071W, strain lat1, stronger effect = lower value 1 | S. cerevisiae deletion strains, locus YNL128W, strain TEP1, stronger effect = lower value 0.999 | S. cerevisiae deletion strains, locus YNL153C, strain GIM3, stronger effect = lower value 0.992 | S. cerevisiae deletion strains, locus YNL183C, strain NPR1, stronger effect = lower value 0.975 | S. cerevisiae deletion strains, locus YNL209W, strain ssb2, stronger effect = lower value 0.991 | S. cerevisiae deletion strains, locus YNL233W, strain BNI4, stronger effect = lower value 1.01 | S. cerevisiae deletion strains, locus YNL248C, strain rpa49, stronger effect = lower value 0.998 | S. cerevisiae deletion strains, locus YNL250W, strain rad50, stronger effect = lower value 1.01 | S. cerevisiae deletion strains, locus YNL271C, strain bni1, stronger effect = lower value 1.01 | S. cerevisiae deletion strains, locus YNL298W, strain CLA4, stronger effect = lower value 0.966 | S. cerevisiae deletion strains, locus YNL307C, strain MCK1, stronger effect = lower value 1 | S. cerevisiae deletion strains, locus YNL322C, strain KRE1 (second series), stronger effect = lower value 0.994 | S. cerevisiae deletion strains, locus YNR049C, strain mso1, stronger effect = lower value 0.995 | S. cerevisiae deletion strains, locus YNR052C, strain pop2, stronger effect = lower value 0.992 | S. cerevisiae deletion strains, locus YOL006C, strain TOP1, stronger effect = lower value 0.996 | S. cerevisiae deletion strains, locus YOL012C, strain htz1 1.9 | S. cerevisiae deletion strains, locus YOL147C, strain pex11, stronger effect = lower value 0.994 | S. cerevisiae deletion strains, locus YOR001W, strain rrp6, stronger effect = lower value 1.01 | S. cerevisiae deletion strains, locus YOR061W, strain CKA2, stronger effect = lower value 1.01 | S. cerevisiae deletion strains, locus YOR069W, strain VPS5, stronger effect = lower value 1 | S. cerevisiae deletion strains, locus YOR070C, strain gyp1, stronger effect = lower value 1.01 | S. cerevisiae deletion strains, locus YOR080W, strain dia2, stronger effect = lower value 1 | S. cerevisiae deletion strains, locus YOR083W, strain WHI5, stronger effect = lower value 1.04 | S. cerevisiae deletion strains, locus YOR106W, strain vam3, stronger effect = lower value 1.02 | S. cerevisiae deletion strains, locus YOR136W, strain idh2, stronger effect = lower value 1.01 | S. cerevisiae deletion strains, locus YOR144C, strain elg1, stronger effect = lower value 0.999 | S. cerevisiae deletion strains, locus YOR184W, strain ser1, stronger effect = lower value 1.01 | S. cerevisiae deletion strains, locus YOR231W, strain MKK1, stronger effect = lower value 1.03 | S. cerevisiae deletion strains, locus YOR265W, strain rbl2, stronger effect = lower value 1.01 | S. cerevisiae deletion strains, locus YOR270C, strain vph1, stronger effect = lower value 1 | S. cerevisiae deletion strains, locus YOR290C, strain snf2, stronger effect = lower value 0.963 | S. cerevisiae deletion strains, locus YOR316C, strain cot1, stronger effect = lower value 1 | S. cerevisiae deletion strains, locus YPL051W, strain arl3, stronger effect = lower value 1.04 | S. cerevisiae deletion strains, locus YPL078C, strain atp4, stronger effect = lower value 1.02 | S. cerevisiae deletion strains, locus YPL106C, strain sse1, stronger effect = lower value 0.976 | S. cerevisiae deletion strains, locus YPL240C, strain hsp82, stronger effect = lower value 1 | S. cerevisiae deletion strains, locus YPL256C, strain CLN2, stronger effect = lower value 1.02 | S. cerevisiae deletion strains, locus YPR119W, strain clb2, stronger effect = lower value 0.993 | S. cerevisiae deletion strains, locus YPR141C, strain kar3, stronger effect = lower value 0.994 | S. cerevisiae deletion strains, locus YPR163C, strain tif3, stronger effect = lower value 0.995 | S. cerevisiae deletion strains, locus YPR167C, strain met16, stronger effect = lower value 0.993 | S. cerevisiae deletion strains, strain wtn01, stronger effect = lower value 1.03 | S. cerevisiae strains, strain wild type, stronger effect = lower value 0.992
